# Data from the supplement of paper PMC6555819.
# Tested on: RARg:RXRa (NR concentration 270 nM, RXRa partner concentration 90 nM)
# Experiment: PBM binding z-score (relative to random genomic background probes); higher = stronger binding; sequences stand for … in GC…GCGATTGACAGCGTAGAATGAAGG
# Summary of the method: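 Custom Agilent 4×180K protein-binding microarrays carried double-stranded probes. Their 34-nt variable regions held direct-repeat seeds, single-nucleotide variants, half-site ablations and random human genomic background sequences. Arrays were incubated 1 h with ligand-free nuclear receptor dimers in PBS pH 7.4, 2% milk, 0.02% Triton X-100, 1 mM DTT, 0.2 mg/mL BSA and 0.4 mg/ml salmon testes DNA. Antibodies against each partner (one per run) detected binding, and scanned fluorescence was regression-normalized. Binding z-scores use random background probes as reference.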
row,Sequence,PBM binding z-score
1,TCTCGGAGGACACAAAGGTCAGAGCTTTCCAGAG,4.8
2,ACTAGTTGGTCAGCTGAGGTCACACCCAATTCGG,3.85
3,TAGCCTAGGTCATTCAGGGGCCAGCATAGAAAGC,6.31
4,CGTCCAAGGTCACGGTCAGTGAAAGAGACTCGAA,7.19
5,AGAATGAGGTCATTAAGATCAGGGAATTGCGGTC,5.83
6,GCTTACGGGTCCAAGGTTATAGCATGAATAGAAT,0.631
7,TACCCTAGGTCATTGGGCCAGTATAGTACGCATC,4.13
8,CGTCAAAGATCAAGGTAACGTAACAGAAAGCAGC,0.224
9,CCTTACGGGTCACGTGGTTATAGCACGACGAGCG,5.5
10,AACGAAAGGTCGAAGGTGAGTATACCCACCCGAA,4.5
11,CAAACTAGGTCACTAAAGGTCAAAGTCGAATGAC,7.43
12,ATATGTAGGTTATCTGGGGTCATTCAGACTAGGC,4.51
13,CGTCCGAGGTCATAGGAGGTCAGTGAAGACAGAT,7.12
14,GCTGCTAGGTCAACTGATGGTCACCTAAAGCTCG,5.53
15,CCTACTGGGCCAAAAAGGTCATTGATGCCGATAA,4.72
16,CGAACAAGGTCATCCAGGACAGTGAATACATTGA,6.28
17,TCTTGTAGGTCAATAGAGGTTAAGAAAGTGCGCT,4.56
18,GATACAGGGTCAAGGTCAGAGTACGCGTATTGAT,6.26
19,TAGCCTAGGTCGTTCAGGGGCCAGTATAGAAAGC,3.43
20,ATATGTAGGTTAAGCGTCATTCAGGTTGGTTCGC,0.863

row,Sequence,PBM binding z-score
1,AGAATGGGGTTATACGTAGATCAGGGAAGAAAGT,2.66
2,AATAAAGGGTCATCGTAGGCCAGAGTACGCACAG,6.49
3,CGTCAAAGTTCAAGGTCACGTAACAGAAAGCAGC,7.15
4,CAGCATAGGTCAGGGCCAGTATAGGAGGAACGTT,3.97
5,TTGCCTAGGTCATTGGGCCAGTATAGTACGCATC,3.73
6,TATAAAGGGTCAAAGGCCAGAGTACGAATGTCGA,6.39
7,TAGCCTAGGTCATTCAGGGGCCACTATAGAAAGC,6.46
8,AGTCAAAGTTTATCTAGGTAACGTAAGATATGCT,1.12
9,CGAACTACGTCATCCAGGACAGTGAATACATTGA,0.374
10,CGCACTAGGTCATCCAGGACAGTGAATACATTGA,3.99
11,CGTCCAAGGTCTAGGTCAGTGAAAGAGACTCGAA,1.6
12,CAAACTAGTTCAAGAGGTCAAAGTCCGCTTCCCG,6.53
13,ATATGTAGGTTGGGGTCATTCAGAAAGTAGGGAA,5.15
14,CGTCCAAGGACAATGCTAGGTCAGTGAAAGCATT,1.34
15,CCAGACAGGTGAGAAGGTAACTCAGCCTCGATTA,0.555
16,CATACAGGGTCGGCTAGGCCAGAGTAGGGACGGC,0.866
17,ACTCGGAGGACAAAGGTCAGGGCTACGCCAGTGA,6.45
18,TTACCAAGGTGAACGGTCGTTGATGCACGCCTTG,0.796
19,GTTACAGGGTCAAGGCCAGAGTACGCGTATTGAT,5.65
